Measured values from PMC7862700, “An all-to-all approach to the identification of sequence-specific readers for epigenetic DNA modifications on cytosine”.

Experiments:
Assay in all cases: DAPPL (digital affinity profiling via proximity ligation, sequencing); 10 mM Tris-HCl pH 7.5, 50 mM NaCl, 1 mM DTT, 4% glycerol, room temperature, 30 min; GST-TFs on glutathione beads, 16-mer random dsDNA library, 0.1% formaldehyde crosslink after washing; high values mean tight binding
Conditions in all cases: protein: recombinant; tags: N-terminal GST; dsDNA, one strand shown
ERF = target: T1, ERF (Homo sapiens, UniProt P50548 1-548)
T1 sequence: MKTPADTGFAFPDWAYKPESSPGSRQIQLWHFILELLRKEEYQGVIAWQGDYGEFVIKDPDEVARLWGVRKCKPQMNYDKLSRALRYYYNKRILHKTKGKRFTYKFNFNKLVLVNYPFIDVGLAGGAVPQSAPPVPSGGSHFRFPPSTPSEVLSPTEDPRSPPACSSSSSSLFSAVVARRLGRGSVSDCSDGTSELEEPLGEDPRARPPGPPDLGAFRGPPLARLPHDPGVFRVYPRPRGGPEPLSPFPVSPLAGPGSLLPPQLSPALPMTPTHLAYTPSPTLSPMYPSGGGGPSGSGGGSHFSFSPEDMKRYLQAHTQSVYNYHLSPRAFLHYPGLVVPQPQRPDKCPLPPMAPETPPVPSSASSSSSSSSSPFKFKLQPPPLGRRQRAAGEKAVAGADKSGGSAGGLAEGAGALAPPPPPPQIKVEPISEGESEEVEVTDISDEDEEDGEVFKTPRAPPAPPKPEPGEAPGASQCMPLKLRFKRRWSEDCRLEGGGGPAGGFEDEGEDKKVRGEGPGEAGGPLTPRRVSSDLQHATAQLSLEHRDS
Summary of the method: (§1)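 Yeast served to express human transcription factors as GST fusions, which were then captured on glutathione beads and labelled with DNA barcodes. Pooled with a tag-only sample, they were incubated with 200 nmole of a 16-mer random double-stranded DNA library for 30 min at room temperature in Tris/NaCl/DTT/glycerol buffer, washed, crosslinked with 0.1% formaldehyde, ligated by proximity, amplified by PCR and sequenced. Dividing each hexamer's read frequency for a factor by its frequency for the tag-only sample gives the binding signal.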

ETV3L = target: T2, ETV3L (Homo sapiens, UniProt Q6ZN32 1-361)
T2 sequence: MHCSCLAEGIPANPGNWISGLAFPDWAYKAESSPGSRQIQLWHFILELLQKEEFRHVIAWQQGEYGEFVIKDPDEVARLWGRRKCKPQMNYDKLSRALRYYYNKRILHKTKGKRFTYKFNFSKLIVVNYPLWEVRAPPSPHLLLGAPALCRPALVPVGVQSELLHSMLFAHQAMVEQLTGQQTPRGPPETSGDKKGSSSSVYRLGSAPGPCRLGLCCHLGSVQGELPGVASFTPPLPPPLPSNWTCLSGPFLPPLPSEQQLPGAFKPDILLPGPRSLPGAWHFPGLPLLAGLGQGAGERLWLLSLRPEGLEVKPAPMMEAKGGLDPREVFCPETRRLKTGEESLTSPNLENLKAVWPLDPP
Summary of the method: as §1

ETS2 = target: T3, ETS2 (Homo sapiens, UniProt P15036 1-469)
T3 sequence: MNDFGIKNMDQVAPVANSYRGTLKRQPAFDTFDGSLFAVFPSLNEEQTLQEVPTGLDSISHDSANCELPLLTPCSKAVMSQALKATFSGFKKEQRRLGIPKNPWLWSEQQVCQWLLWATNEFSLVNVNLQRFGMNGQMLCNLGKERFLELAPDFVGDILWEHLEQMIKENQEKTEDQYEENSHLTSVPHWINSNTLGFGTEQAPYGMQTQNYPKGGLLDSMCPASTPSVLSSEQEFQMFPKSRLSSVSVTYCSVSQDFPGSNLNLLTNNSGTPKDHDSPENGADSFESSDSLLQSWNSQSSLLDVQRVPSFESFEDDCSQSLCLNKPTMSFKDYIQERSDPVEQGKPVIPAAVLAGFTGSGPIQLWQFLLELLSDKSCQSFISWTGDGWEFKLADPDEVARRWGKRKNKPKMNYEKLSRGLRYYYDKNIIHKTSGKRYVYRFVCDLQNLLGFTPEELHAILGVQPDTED
Summary of the method: as §1

SPDEF = target: T4, SPDEF (Homo sapiens, UniProt O95238 1-335)
T4 sequence: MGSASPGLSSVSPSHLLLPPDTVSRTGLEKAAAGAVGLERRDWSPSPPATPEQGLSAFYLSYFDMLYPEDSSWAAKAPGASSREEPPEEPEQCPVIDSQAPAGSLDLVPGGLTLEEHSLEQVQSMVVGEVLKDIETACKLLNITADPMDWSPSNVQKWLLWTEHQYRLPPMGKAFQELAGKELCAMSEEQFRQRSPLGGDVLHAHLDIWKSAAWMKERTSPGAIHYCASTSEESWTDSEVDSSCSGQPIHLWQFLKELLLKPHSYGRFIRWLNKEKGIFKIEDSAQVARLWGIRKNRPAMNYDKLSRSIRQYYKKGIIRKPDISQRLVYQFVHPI
Summary of the method: as §1

ETV7 = target: T5, ETV7 (Homo sapiens, UniProt Q9Y603 1-341)
T5 sequence: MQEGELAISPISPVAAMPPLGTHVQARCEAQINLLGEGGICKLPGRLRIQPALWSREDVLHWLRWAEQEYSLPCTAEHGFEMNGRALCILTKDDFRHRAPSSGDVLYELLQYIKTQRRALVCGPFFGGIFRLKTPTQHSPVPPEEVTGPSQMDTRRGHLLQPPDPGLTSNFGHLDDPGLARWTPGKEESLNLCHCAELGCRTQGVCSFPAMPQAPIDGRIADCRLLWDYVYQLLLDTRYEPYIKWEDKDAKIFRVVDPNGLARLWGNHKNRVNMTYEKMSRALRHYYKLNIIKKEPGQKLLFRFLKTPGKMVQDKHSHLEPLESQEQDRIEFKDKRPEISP
Summary of the method: as §1

ELF5 = target: T6, ELF5 (Homo sapiens, UniProt Q9UKW6-2 1-255)
T6 sequence: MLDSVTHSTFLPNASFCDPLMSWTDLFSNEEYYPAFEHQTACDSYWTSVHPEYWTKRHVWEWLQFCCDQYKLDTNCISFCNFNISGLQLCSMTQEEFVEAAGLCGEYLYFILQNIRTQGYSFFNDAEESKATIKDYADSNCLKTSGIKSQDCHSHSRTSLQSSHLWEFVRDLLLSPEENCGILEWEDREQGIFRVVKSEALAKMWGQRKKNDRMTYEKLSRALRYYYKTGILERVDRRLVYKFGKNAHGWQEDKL
Summary of the method: as §1

ETV3 = target: T7, ETV3 (Homo sapiens, UniProt P41162-2 1-143)
T7 sequence: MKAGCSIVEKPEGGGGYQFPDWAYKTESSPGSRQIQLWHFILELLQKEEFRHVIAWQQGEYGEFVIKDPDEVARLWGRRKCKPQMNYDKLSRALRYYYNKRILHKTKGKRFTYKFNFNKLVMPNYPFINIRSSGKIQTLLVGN
Summary of the method: as §1

ETV6 = ETV6 (Homo sapiens, UniProt P41212 1-452)
ETV6, sequence (P41212 whole entry): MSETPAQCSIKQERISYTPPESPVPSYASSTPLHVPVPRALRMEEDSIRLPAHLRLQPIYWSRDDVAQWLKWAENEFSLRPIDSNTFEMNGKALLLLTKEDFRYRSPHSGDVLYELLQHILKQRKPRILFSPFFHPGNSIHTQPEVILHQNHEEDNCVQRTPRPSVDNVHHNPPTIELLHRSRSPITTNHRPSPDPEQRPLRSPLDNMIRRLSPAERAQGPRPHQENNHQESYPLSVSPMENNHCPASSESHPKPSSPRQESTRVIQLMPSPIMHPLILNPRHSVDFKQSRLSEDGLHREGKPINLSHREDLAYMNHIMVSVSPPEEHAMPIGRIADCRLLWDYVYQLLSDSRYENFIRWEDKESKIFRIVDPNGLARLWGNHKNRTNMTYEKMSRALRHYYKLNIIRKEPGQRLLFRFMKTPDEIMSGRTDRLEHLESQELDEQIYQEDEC
Summary of the method: as §1

| Sequence | binding signal (ERF) | binding signal (ETV3L) | binding signal (ETS2) | binding signal (SPDEF) | binding signal (ETV7) | binding signal (ELF5) | binding signal (ETV3) | binding signal (ETV6) |
| --- | --- | --- | --- | --- | --- | --- | --- | --- |
| ATCATG | 1.19 fold enrichment (6-mer frequency, TF over GST control) | 1.08 fold enrichment (6-mer frequency, TF over GST control) | 1.14 fold enrichment (6-mer frequency, TF over GST control) | 1.07 fold enrichment (6-mer frequency, TF over GST control) | 1.13 fold enrichment (6-mer frequency, TF over GST control) | 1.11 fold enrichment (6-mer frequency, TF over GST control) | 1.19 fold enrichment (6-mer frequency, TF over GST control) | 1.08 fold enrichment (6-mer frequency, TF over GST control) |
| CTGATG | 1.48 fold enrichment (6-mer frequency, TF over GST control) | 1.53 fold enrichment (6-mer frequency, TF over GST control) | 1.68 fold enrichment (6-mer frequency, TF over GST control) | 1.5 fold enrichment (6-mer frequency, TF over GST control) | 1.64 fold enrichment (6-mer frequency, TF over GST control) | 1.64 fold enrichment (6-mer frequency, TF over GST control) | 1.74 fold enrichment (6-mer frequency, TF over GST control) | 1.72 fold enrichment (6-mer frequency, TF over GST control) |
| CCAAAT | 1.11 fold enrichment (6-mer frequency, TF over GST control) | 1.02 fold enrichment (6-mer frequency, TF over GST control) | 1.08 fold enrichment (6-mer frequency, TF over GST control) | 1.05 fold enrichment (6-mer frequency, TF over GST control) | 1.06 fold enrichment (6-mer frequency, TF over GST control) | 1.01 fold enrichment (6-mer frequency, TF over GST control) | 1.03 fold enrichment (6-mer frequency, TF over GST control) | 1.06 fold enrichment (6-mer frequency, TF over GST control) |
| TGGTTA | 1.05 fold enrichment (6-mer frequency, TF over GST control) | 1.12 fold enrichment (6-mer frequency, TF over GST control) | 1.07 fold enrichment (6-mer frequency, TF over GST control) | 1.07 fold enrichment (6-mer frequency, TF over GST control) | 1.16 fold enrichment (6-mer frequency, TF over GST control) | 1.05 fold enrichment (6-mer frequency, TF over GST control) | 1.05 fold enrichment (6-mer frequency, TF over GST control) | 1.1 fold enrichment (6-mer frequency, TF over GST control) |
| ATCACT | 1.16 fold enrichment (6-mer frequency, TF over GST control) | 1.16 fold enrichment (6-mer frequency, TF over GST control) | 1.22 fold enrichment (6-mer frequency, TF over GST control) | 1.22 fold enrichment (6-mer frequency, TF over GST control) | 1.26 fold enrichment (6-mer frequency, TF over GST control) | 1.27 fold enrichment (6-mer frequency, TF over GST control) | 1.15 fold enrichment (6-mer frequency, TF over GST control) | 1.28 fold enrichment (6-mer frequency, TF over GST control) |
| GCAAAA | 1.14 fold enrichment (6-mer frequency, TF over GST control) | 1.06 fold enrichment (6-mer frequency, TF over GST control) | 1.18 fold enrichment (6-mer frequency, TF over GST control) | 1 fold enrichment (6-mer frequency, TF over GST control) | 1.09 fold enrichment (6-mer frequency, TF over GST control) | 1.06 fold enrichment (6-mer frequency, TF over GST control) | 1.07 fold enrichment (6-mer frequency, TF over GST control) | 1.04 fold enrichment (6-mer frequency, TF over GST control) |
| ATCTTT | 1.22 fold enrichment (6-mer frequency, TF over GST control) | 1.34 fold enrichment (6-mer frequency, TF over GST control) | 1.18 fold enrichment (6-mer frequency, TF over GST control) | 1.17 fold enrichment (6-mer frequency, TF over GST control) | 1.13 fold enrichment (6-mer frequency, TF over GST control) | 1.21 fold enrichment (6-mer frequency, TF over GST control) | 1.21 fold enrichment (6-mer frequency, TF over GST control) | 1.2 fold enrichment (6-mer frequency, TF over GST control) |
| GCGTTC | 1.11 fold enrichment (6-mer frequency, TF over GST control) | 1.15 fold enrichment (6-mer frequency, TF over GST control) | 1.21 fold enrichment (6-mer frequency, TF over GST control) | 1.02 fold enrichment (6-mer frequency, TF over GST control) | 1.23 fold enrichment (6-mer frequency, TF over GST control) | 1.03 fold enrichment (6-mer frequency, TF over GST control) | 1.11 fold enrichment (6-mer frequency, TF over GST control) | 1.12 fold enrichment (6-mer frequency, TF over GST control) |
